Source: PubChem BioAssay (EPA / NIEHS)
Records with an inconclusive call do not appear. Calls of active or inactive are those of the source. How the source made its calls: active means hit-call score of the fitted dose curve at least 0.9, where 1 is the maximum; inconclusive means response in the unintended direction; inactive means score below 0.9.

read-out: not listed separately; assay: LTEA_HepaRG_LDH_cytotoxicity: Cytotoxicity Assessment in the Life Technologies and Expression Analysis (LTEA) Assay (AID 2283563)
Method in brief: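 HepaRG (human liver line), 48 h exposure, 8-pt half-log series from 100 uM, 0.5% DMSO vehicle, duplicates. Read-out: LDH in spent medium. Positive-direction fit vs DMSO baseline.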

Row | SMILES | outcome
1 | CCC(C)n1c(=O)[nH]c(C)c(Br)c1=O (stereo not given) | inactive
2 | CCNP(=S)(OC)O/C(C)=C/C(=O)OC(C)C (stereo not given) | inactive
3 | Cc1cc(C)nc(Nc2ccccc2)n1 | inactive
4 | COc1cc(OC)nc(NC(=O)NS(=O)(=O)c2ncccc2OCC(F)(F)F)n1 | inactive
5 | CCN(CC)c1nc(C)cc(OP(=S)(OC)OC)n1 | inactive
6 | CS(=O)(=O)c1cc(C(F)(F)F)ccc1C(=O)c1cnoc1C1CC1 | inactive
7 | CCCCOCN(C(=O)CCl)c1c(CC)cccc1CC | inactive
8 | CNC(=O)Oc1cccc2ccccc12 | inactive
9 | N#Cc1c(Cl)cccc1Cl | inactive
10 | Cc1nc(N(C)C)nc(OC(=O)N(C)C)c1C | inactive

test system: not listed separately; assay: TOX21_p53_BLA_p2_viability: Viability Assessment in the Tox21 HCT-116 p53 Agonism Beta-lactamase Assay, Phase 2 (AID 2283591);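 further: compound exposure lasted 16 h at 37 °C; actives lower the ATP signal meaning cytotoxicity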
Method in brief: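 Cytotoxicity readout: CellTiter-Glo ATP luminescence, 30 min at room temperature, after the beta-lactamase read. Cells were HCT116 exposed 16 h at 37C to compounds pin-transferred at 217-fold dilution from DMSO stocks.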

Row | SMILES | outcome
11 | CNC(=O)N(C)c1nnc(C(C)(C)C)s1 | inactive
12 | Clc1nc(Cl)nc(Nc2ccccc2Cl)n1 | inactive
13 | Nc1cnn(-c2ccccc2)c(=O)c1Cl | inactive
14 | COP(=O)(OC)O/C(C)=C/C(=O)N(C)C | inactive
15 | CN/C(=N\[N+](=O)[O-])NCc1cnc(Cl)s1 | inactive
16 | CN=C=S | inactive
17 | Clc1cccc(C(Cl)(Cl)Cl)n1 | inactive
18 | COC(=O)NC(=S)Nc1ccccc1NC(=S)NC(=O)OC | inactive
19 | CCSC(=O)N1CCCCCC1 | inactive
20 | CCC(C)n1c(=O)[nH]c(C)c(Br)c1=O (stereo not given) | inactive
21 | CCNP(=S)(OC)O/C(C)=C/C(=O)OC(C)C (stereo not given) | inactive
22 | Cc1cc(C)nc(Nc2ccccc2)n1 | inactive
23 | COc1cc(OC)nc(NC(=O)NS(=O)(=O)c2ncccc2OCC(F)(F)F)n1 | inactive
24 | CCN(CC)c1nc(C)cc(OP(=S)(OC)OC)n1 | inactive
25 | CS(=O)(=O)c1cc(C(F)(F)F)ccc1C(=O)c1cnoc1C1CC1 | inactive
26 | CCCCOCN(C(=O)CCl)c1c(CC)cccc1CC | inactive

biological target: Cellular tumor antigen p53 (Homo sapiens) (UniProt P04637); assay: TOX21_p53_BLA_p2_ratio: Tox21 HCT-116 p53 Agonism Beta-lactamase Assay, Ratio, Phase 2 (AID 2283592)
Method in brief: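 In this cell-based reporter format, HCT116 cells were dosed with chemicals delivered from DMSO by 217-fold dilution and incubated 16 h at 37C. Emission at 460 and 530 nm after 2 h CCF4-AM loading provided the ratio, fitted upward versus DMSO.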

Sequence of Cellular tumor antigen p53 (Homo sapiens) (P04637 whole entry, looked up): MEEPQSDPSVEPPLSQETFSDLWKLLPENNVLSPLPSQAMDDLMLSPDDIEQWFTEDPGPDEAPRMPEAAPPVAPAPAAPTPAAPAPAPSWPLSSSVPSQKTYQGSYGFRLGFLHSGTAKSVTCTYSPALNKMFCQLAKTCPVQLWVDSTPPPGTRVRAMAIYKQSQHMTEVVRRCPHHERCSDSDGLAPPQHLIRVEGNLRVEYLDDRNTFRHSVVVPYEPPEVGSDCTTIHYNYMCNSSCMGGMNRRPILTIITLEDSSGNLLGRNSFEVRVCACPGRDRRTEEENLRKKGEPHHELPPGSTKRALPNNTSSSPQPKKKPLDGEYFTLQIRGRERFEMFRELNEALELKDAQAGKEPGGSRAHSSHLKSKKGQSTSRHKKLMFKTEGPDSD

Row | SMILES | outcome
27 | CNC(=O)N(C)c1nnc(C(C)(C)C)s1 | inactive
28 | Clc1nc(Cl)nc(Nc2ccccc2Cl)n1 | inactive
29 | Nc1cnn(-c2ccccc2)c(=O)c1Cl | inactive
30 | CN/C(=N\[N+](=O)[O-])NCc1cnc(Cl)s1 | inactive
31 | CN=C=S | inactive
32 | CC(C)Nc1nc(Cl)nc(NC(C)C)n1 | inactive
33 | CCCC(=NOCC)C1=C(O)CC(CC(C)SCC)CC1=O (stereo not given) | inactive
34 | CCOP(=S)(OCC)Oc1nc(Cl)n(C(C)C)n1 | inactive
35 | COC(=O)c1c(C(F)F)nc(C(F)(F)F)c(C2=NCCS2)c1CC(C)C | inactive
36 | O=P(O)(O)CCCl | inactive
37 | COc1cc(Cl)c(OC)cc1Cl | inactive
38 | CC(C)C1(C)N=C(c2ncccc2C(=O)O)NC1=O (stereo not given) | inactive
39 | COC(=O)NC(=S)Nc1ccccc1NC(=S)NC(=O)OC | inactive
40 | CCOc1nc(C(Cl)(Cl)Cl)ns1 | inactive
41 | CCC(C)n1c(=O)[nH]c(C)c(Br)c1=O (stereo not given) | inactive
42 | Cc1cc(C)nc(Nc2ccccc2)n1 | inactive
43 | CCN(CC)c1nc(C)cc(OP(=S)(OC)OC)n1 | inactive
44 | CCCCOCN(C(=O)CCl)c1c(CC)cccc1CC | inactive
45 | CNC(=O)Oc1cccc2ccccc12 | inactive
